According to PubChem BioAssay (EPA / NIEHS):
Where “and” joins values, the source holds several entries; their conditions need not be identical. Identical values can stand only once. Where a structure was tested more than once in an assay, its records may differ in their call. Calls of active or inactive are those of the source. The calls were made as follows: active = hit-call score of the fitted dose curve at least 0.9, where 1 is the maximum; inactive = score below 0.9.

Key:
[1] = read-out: Urokinase-type plasminogen activator receptor (uPAR), PLAUR (gene 5329); experiment: BSK_4H_uPAR: BioMAP Diversity Plus: 4H Assay for Urokinase-type plasminogen activator receptor (uPAR) Biomarker Activity (AID 2283030); conditions: primary human endothelial cells (HUVEC); actives raise or lower the signal
Summary of the method: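 HUVEC, 24 h post-dose; uPAR by ELISA; bidirectional fit vs DMSO baseline.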

[2] = read-out: Vascular endothelial growth factor receptor 2 (Homo sapiens) (UniProt P35968); experiment: BSK_4H_VEGFRII: BioMAP Diversity Plus: 4H Assay for Vascular endothelial growth factor receptor 2 (VEGFR2) Biomarker Activity (AID 2283031); conditions: primary human endothelial cells (HUVEC); actives raise or lower the signal;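 as to AC50: cell-surface VEGFR2 protein level quantified by ELISA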
Summary of the method: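 HUVEC (human primary), 4H system; 24 h post-dose; VEGFRII by ELISA; bidirectional curve fit vs DMSO baseline; gain or loss of signal scored.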

[3] = read-out: Human Leukocyte Antigen - DR isotype (HLADR), HLA-DRA (gene 3122); experiment: BSK_BE3C_HLADR: BioMAP Diversity Plus: BE3C Assay for Human Leukocyte Antigen - DR isotype (HLADR) Biomarker Activity (AID 2283032); conditions: primary human bronchial epithelial cells; actives raise or lower the signal
Summary of the method: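 Human primary bronchial epithelial cells in the BE3C system were exposed to chemicals for 24 h, after which HLA-DR levels were quantified by ELISA. Activity was fitted bidirectionally, gain or loss of signal, against DMSO as negative control and baseline.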

[4] = read-out: Vascular cell adhesion molecule 1 (VCAM1), VCAM1 (gene 7412); experiment: BSK_4H_VCAM1: BioMAP Diversity Plus: 4H Assay for Vascular cell adhesion molecule 1 (VCAM1) Biomarker Activity (AID 2283033); conditions: primary human endothelial cells (HUVEC); actives raise or lower the signal
Summary of the method: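 Primary human umbilical vein endothelial cells were exposed to chemicals for 24 h, after which VCAM-1 was quantified by ELISA. Responses were fitted bidirectionally against DMSO as negative control and activity baseline.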

[5] = read-out: Interferon-gamma inducible Protein 10 (IP10), CXCL10 (gene 3627); experiment: BSK_BE3C_IP10: BioMAP Diversity Plus: BE3C Assay for Interferon-gamma inducible Protein 10 (IP10) Biomarker Activity (AID 2283034); conditions: primary human bronchial epithelial cells; actives raise or lower the signal
Summary of the method: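 Human primary bronchial epithelial cells were exposed to chemicals for 24 hours, after which IP-10 levels were measured by ELISA. Data were fitted bidirectionally against DMSO, which served as the negative control and activity baseline.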

[6] = read-out: Monokine induced gamma interferon (MIG), CXCL9 (gene 4283); experiment: BSK_BE3C_MIG: BioMAP Diversity Plus: BE3C Assay for Monokine induced gamma interferon (MIG) Biomarker Activity (AID 2283035); conditions: primary human bronchial epithelial cells; actives raise or lower the signal
Summary of the method: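 MIG level was determined by ELISA after 24 h chemical treatment of primary human bronchial epithelial cells. Values were fitted bidirectionally with DMSO as the negative control and activity baseline.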

[7] = read-out: Transforming growth factor beta 1 (TGFb1), TGFB1 (gene 7040); experiment: BSK_BE3C_TGFb1: BioMAP Diversity Plus: BE3C Assay for Transforming growth factor beta 1 (TGFb1) Biomarker Activity (AID 2283036); conditions: primary human bronchial epithelial cells; actives raise or lower the signal
Summary of the method: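 Human primary bronchial epithelial cells (BE3C system) were dosed with chemical and TGF-b1 levels measured by ELISA at 24 h. Activity was fitted bidirectionally relative to DMSO negative control as baseline.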

[8] = read-out: urokinase plasminogen activator (uPA), PLAU (gene 5328); experiment: BSK_BE3C_uPA: BioMAP Diversity Plus: BE3C Assay for urokinase plasminogen activator (uPA) Biomarker Activity (AID 2283038); conditions: primary human bronchial epithelial cells; actives raise or lower the signal
Summary of the method: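 ELISA read-out of uPA in human lung primary bronchial epithelial cultures, 24 h post-dosing. Gain or loss of signal fitted bidirectionally relative to DMSO baseline; cytotoxicity checked in parallel cultures via SRB total protein stain.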

[9] = read-out: Urokinase-type plasminogen activator receptor (uPAR), PLAUR (gene 5329); experiment: BSK_BE3C_uPAR: BioMAP Diversity Plus: BE3C Assay for Urokinase-type plasminogen activator receptor (uPAR) Biomarker Activity (AID 2283039); conditions: primary human bronchial epithelial cells; actives raise or lower the signal
Summary of the method: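 Primary human bronchial epithelial cells were dosed with chemical and harvested 24 h later; uPAR was quantified by ELISA. Activity was fitted bidirectionally against DMSO as negative control and baseline.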

[10] = read-out: Plasminogen activator inhibitor-1 (PAI1), SERPINE1 (gene 5054); experiment: BSK_BE3C_PAI1: BioMAP Diversity Plus: BE3C Assay for Plasminogen activator inhibitor-1 (PAI1) Biomarker Activity (AID 2283037); conditions: primary human bronchial epithelial cells; actives raise or lower the signal
Summary of the method: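 Human primary bronchial epithelial cells were exposed to chemical for 24 h, then PAI-1 was quantified by ELISA. Activity was fitted bidirectionally relative to the DMSO negative control baseline.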

Measured: AC50

O[Si](c1ccccc1)(c1ccccc1)c1ccccc1
inactive: [3] | [5] | [6] | [7] | [8] | [9]
active: [1] 4.82 µM | [2] 29.5 µM | [4] 14.8 µM

OCC(F)(F)C(F)(F)C(F)(F)F
inactive: [1] | [2] | [3] | [4] | [5] | [6] | [10] | [8] | [9]

O=P(O)(O)OCCC(F)(F)C(F)(F)C(F)(F)C(F)(F)C(F)(F)C(F)(F)F
inactive: [1] | [2] | [3] | [4] | [5] | [6] | [10] | [8] | [9]
active: [4] 6.01 µM

CCc1ccc(C(c2ccc(CC)cc2)C(Cl)Cl)cc1
active: [1] 32.3 µM | [2] 13.1 µM | [3] 13.6 µM | [4] 28.5 µM | [5] 20 µM | [10] 20 µM
inactive: [6] | [7] | [8] | [9]

CCN(CC)c1ccc2c(C)cc(=O)oc2c1
inactive: [1] | [2] | [3] | [4] | [5] | [6] | [7] | [10] | [8] | [9]

CS(C)(=O)=O
inactive: [1] | [2] | [3] | [4] | [5] | [6] | [7] | [10] | [8] | [9]

CCCCCCC(C)OC(=O)CCCCC(=O)OC(C)CCCCCC (stereo not given)
inactive: [1] | [2] | [3] | [4] | [5] | [6] | [7] | [8] | [9]

C=CC/C=C/C/C=C/C/C=C/C
inactive: [1] | [2] | [3] | [4] | [5] | [6] | [7] | [10] | [8] | [9]

Nc1ccc([N+](=O)[O-])cc1O
active: [9] 20 µM
inactive: [1] | [2] | [3] | [4] | [5] | [6] | [7] | [8]

O=C(O)C(F)(F)C(F)(F)C(F)(F)C(F)(F)C(F)(F)C(F)(F)C(F)(F)C(F)(F)Cl
active: [3] 18.2 µM and 17.6 µM | [4] 56.8 µM | [5] 18.3 µM and 17.9 µM | [6] 46.6 µM and 46.5 µM | [8] 45.7 µM and 45.8 µM | [9] 48.6 µM and 44.4 µM
inactive: [1] | [2] | [4]

O=C(Cl)C(F)(F)C(F)(F)C(F)(F)C(F)(F)C(F)(F)C(F)(F)C(F)(F)C(F)(F)F
inactive: [1] | [2] | [4] | [10]
active: [2] 30 µM | [3] 50 µM and 48.6 µM and 50.7 µM | [5] 39.8 µM and 36.6 µM and 44.6 µM | [6] 55.3 µM and 46.6 µM and 46.1 µM | [8] 51.7 µM and 48.2 µM and 47.1 µM | [9] 47.8 µM and 53.7 µM and 48.4 µM

CCCCCCCOC(=O)c1ccccc1C(=O)OCCCCCCC
active: [1] 4.08 µM
inactive: [2] | [3] | [4] | [5] | [6] | [7] | [8] | [9]

Cc1ccc(S(=O)(=O)OCC(F)(F)C(F)(F)C(F)(F)C(F)(F)C(F)(F)C(F)F)cc1
active: [1] 46 µM
inactive: [1] | [2] | [3] | [4] | [5] | [6] | [10] | [8] | [9]

N=C(N)C(F)(F)C(F)(F)C(F)(F)C(F)(F)C(F)(F)C(F)(F)C(F)(F)F
active: [3] 43.1 µM | [4] 21.1 µM and 44.1 µM | [5] 48.6 µM
inactive: [1] | [2] | [3] | [5] | [6] | [10] | [8] | [9]

CCCCNc1ccccc1
inactive: [1] | [2] | [3] | [4] | [5] | [6] | [7] | [10] | [8] | [9]

C#C[C@]1(O)CC[C@H]2[C@@H]3CCc4cc(OC)ccc4[C@H]3CC[C@@]21C
active: [3] 6.9 µM
inactive: [1] | [2] | [4] | [5] | [6] | [7] | [10] | [8] | [9]
